# Screening data from PubChem.
# An excerpt weighted towards active compounds, which were near 7.5% of everything screened.
# HCV inhibitor: qHTS Assay for Inhibitors of Hepatitis C Virus (HCV). Huh7.5.1 HCVcc-Cre infection, luciferase reporter, 44 h. Potency, µM (top dose mostly 41.8 µM), usual class: inhibitors. 340,000 compounds, 3.4% hits. AID 651820, 2012
#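 Cells (1,000/well) were plated 4 h before compound, then infected with HCVcc-Cre virus (~0.5 moi). After 44 h further culture, infection was read as luciferase luminescence following a 15 min substrate incubation at room temperature.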
# FMDV inh: High Throughput Screening for Foot and Mouth Disease Virus Antivirals; Potency, µM (doses to about 57.9 µM), actives largely listed as inhibitors; 410,000 compounds, 1.2% hits; FMDV antiviral cell-based qHTS; calls by dose curve; tested in HEK293T cells; further: read-out not given here; nearly all actives have a fitted effect of over 45% in size
# HCMV inh: qHTS Assay for inhibitors of the human cytomegalovirus (HCMV); HFF cells, HCMV-luciferase reporter, 72 h; stronger effect = lower value; activity change, negative = inhibition, % at 57.5 µM; 410,000 compounds, 4.5% hits; AID 1259415, 2018; in the data active means activity change below about -60%; inconclusive means no clear call, values can overlap the other calls; inactive means above about -39%
#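 After 16 h attachment at 37C, HFF cells received test compound and HCMV-luciferase (1 PFU/cell); reporter luminescence read 72 h later, data normalized against buffer-only and known inhibitor Salinomycin.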
# VACV Venus inh: qHTS for Stage-Specific Inhibitors of Vaccinia Orthopoxvirus: Venus Reporter Primary qHTS; Vaccinia virus Venus reporter expression, fluorescence; Potency, µM (highest dose often 36.5 µM), hits mostly inhibitors; 330,000 compounds, 0.46% hits; AID 720580, 2013; calls by dose curve; tested in A549 cells; further: nearly all actives have a fitted effect of over 30% in size
# Vaccinia mCherry: qHTS for Stage-Specific Inhibitors of Vaccinia Orthopoxvirus: mCherry Reporter Primary qHTS. Potency, µM (highest dose often 36.5 µM), most hits filed as inhibitors. AID 720579, 2013. Vaccinia virus mCherry reporter infection, fluorescence. 310,000 compounds, 0.63% hits; calls by dose curve; tested in A549 cells; further: nearly all actives have a fitted effect of over 35% in size
# Giardia FBPA inh: qHTS Assay for Inhibitors of Fructose-1,6-bisphosphate Aldolase from Giardia Lamblia; A8B2U2; purified Giardia FBPA; AID 2451, 2010; Potency, µM (series often up to 59.6 µM), usual class: inhibitors; 290,000 compounds, 0.71% hits; further: nearly all actives have a fitted effect of over 55% in size
# Target sequence (A8B2U2 whole entry, looked up): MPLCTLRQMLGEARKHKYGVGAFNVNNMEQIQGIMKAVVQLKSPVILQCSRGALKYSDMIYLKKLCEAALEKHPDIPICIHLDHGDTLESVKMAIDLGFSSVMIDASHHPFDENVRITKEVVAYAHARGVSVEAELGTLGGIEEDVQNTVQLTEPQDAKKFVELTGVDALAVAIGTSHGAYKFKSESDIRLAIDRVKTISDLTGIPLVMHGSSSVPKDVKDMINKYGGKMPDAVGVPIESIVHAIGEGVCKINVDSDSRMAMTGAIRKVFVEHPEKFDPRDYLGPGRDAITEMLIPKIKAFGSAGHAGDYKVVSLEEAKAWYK
#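 Giardia FBPA (40 nM reagent) was preincubated 10 min at RT with compound (up to 57.5 uM final), then substrate plus GAPDH/TPI/NAD/arsenate coupling system with diaphorase/resazurin was added; resorufin fluorescence (525/598 nm) was read after 20 min.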
# Numbers stand for hits; . = inactive; ? = inconclusive; / = no result given; [ ] = another dose, or the depositor's remark. Unless noted, the call rests on the fitted dose curve; in most records, active means well fitted curve in the direction sought with a large enough effect; inconclusive means small, poorly fitted or top-dose-only effect, or another doubt; inactive means no such curve, though single readings can be large; an effect the other way counts as inactive or inconclusive.
SMILES,HCV inhibitor,FMDV inh,HCMV inh,VACV Venus inh,Vaccinia mCherry,Giardia FBPA inh
Cc1cccc(NC2=C(NCCO)C(=O)c3ccccc3C2=O)c1,.,?,.,.,.,?
C[C@H](O)[C@@H]1C(=O)N2CCc3c([nH]c4cccc(-c5ccccc5)c34)[C@@H]2C[C@@H]1N(C)CC1CCCCC1,/,/,.,/,/,/
O=C(NCCc1ccc(Cl)cc1)C1CCC(CNc2c(N3CCCCC3)c(=O)c2=O)CC1 (centres undefined),.[8.37 µM],.,?,.,.,.
O=C(CN1CCCC1)Nc1nc(-c2ccc3c(c2)CCN3C(=O)c2ccccc2F)cs1,10µM,.,/,.,?,/
C/C(=N\N1C(=O)c2ccccc2NC1c1ccccc1)c1ccccc1O (centres undefined),?,.,-91.7,?,?,.
COc1ccc(N=C2S/C(=C\c3ccc(Cl)c([N+](=O)[O-])c3)C(=O)N2CCN(C)C)cc1,?,28µM,.,?,.,.
COC(=O)c1c(C)oc2ccc(N(C(=O)c3ccncc3)S(=O)(=O)c3ccccc3)cc12,?,.,.,?,/,.
COc1ccc2c3c(n(C)c2c1)[C@@H](CO)N(C(=O)c1ccncc1)CC31CCN(C(C)=O)CC1,/,/,.,/,/,/
COc1ccc(COc2ccccc2C(=O)NCc2ccccc2)cc1F,10µM,?,-69,.,?,.
Cc1ccc(-c2cc(C(F)(F)F)nc(SCC(=O)c3cccc([N+](=O)[O-])c3)n2)cc1,?,/,.,.,.,.
COc1cccc(N2C(=O)/C(=C/c3ccc(C)o3)C(=O)NC2=S)c1,.,18µM,.,/,/,.
O=[N+]([O-])c1ccc(S(=O)(=O)c2cccc(C(F)(F)F)c2)nc1,?,17.8µM,/,?,.,/
O=C(CCn1c(=O)c2cccn2c2cccnc21)NCc1ccc(F)cc1,/,.,.,.,.,/
Cn1ccnc1P(=S)(c1nccn1C)N1CCOCC1,.,.,.,.,.,.
CCOc1ccc2oc(=O)cc(CN3CCN(C(=O)c4ccc(Cl)cc4)CC3)c2c1,/,.,-67,.,.,/
CNc1nc(-c2ccc3c(c2)CCN3C(=O)c2cccc(F)c2)cs1,11.2µM,.,.,/,/,.
NNc1nc2c(-c3ccc(F)cc3)nnn2c2ccccc12,?,.,.,.,?,?
Cn1nc(-c2ccccc2F)c2cc(C(=O)NCc3ccc(Cl)cc3)sc21,/,?,-71,.,.,/
CCOc1cccc(/C=N/NC(=S)Nc2cc(S(=O)(=O)N3CCOCC3)ccc2N2CCOCC2)c1O,?,?,-79,?,7.1µM,.
c1ccc(-c2ccccc2OCCCN2CCCC2)cc1,.,.,.,.,.,.
O=C1NC(=S)N(Cc2ccco2)C(=O)/C1=C\c1cccs1,/,/,/,/,/,16µM
Cc1ccc(NC(=O)CCn2nc(C)c(S(=O)(=O)N3CCCCC3)c2C)cc1Cl,/,.,.,.,.,/
C/C(=N\N1C(=O)c2ccccc2NC1c1ccco1)c1ccccc1O (centres undefined),3.55µM,.,-77.8,/,/,.
O=C1c2cccc(O)c2C(=O)c2c(O)cccc21,.[8.37 µM],.,/,.,.,.
Cc1ccc(C(=O)NC2CCCc3c2cnn3-c2ccc(F)cc2F)cn1 (centres undefined),/,/,-86,/,/,/
SMILES,HCV inhibitor,FMDV inh,HCMV inh,VACV Venus inh,Vaccinia mCherry,Giardia FBPA inh
CN1CCN(c2ccc(-c3nc(-c4ccccc4)no3)cc2[N+](=O)[O-])CC1,/,.,-98.8,.,.,/
CCOc1ccc(-n2c(-c3ccccc3)c[n+]3c2CCC3)cc1,.,?,.,.,.,.
Cc1cccc(N2CCN(C(=O)c3cc4c(=O)n(C)c5ccccc5c4s3)CC2C)c1 (centres undefined),/,.,.,.,.,/
O=C(c1ccoc1)N1CCN(c2cc(-c3cccc(F)c3)nc3cc(-c4cccc(Cl)c4)nn23)CC1,/,?,-82,?,?,/
CC1OC(CC(=O)O)CC2=C1C(=O)c1c(O)cccc1C2=O (centres undefined),0.56µM,3.5µM,.,?,?,/
CCO[C@@H]1OC(C(=O)NCc2nc3ccccc3[nH]2)=C[C@H](C(C)(C)C)[C@H]1CCCO,.,.,-80,?,.,/
CC(C)OC(=O)CC1C(=O)NCCN1C(=S)NC(=O)CCc1ccccc1 (centres undefined),.,.,.,.,.,.
CCn1c(CNC(=O)c2cc(OC)c(OC)c(OC)c2)cc2ccccc21,?,.,-61,.,.,.
CC(=O)Nc1ccc(S(=O)(=O)Nc2ccc3c(c2)CCC3)cc1,?,.,-60,.,.,.
COc1ccc(N2CCN(Cc3csc(C)c3-c3ccc(C)cc3)CC2)cc1,?,?,-68,.,.,?
Cc1ccc(C(=O)COC(=O)c2cccc([N+](=O)[O-])c2)s1,.,.,.,/,/,/
COc1ccc(N2C(=O)/C(=C/c3cccs3)C(=O)NC2=S)cc1,.,25µM,.,.[7.34 µM],.[7.34 µM],.
NCCC[C@@H](CC(=O)N[C@@H]1CCCC[C@H]1C(=O)N[C@H](CC(=O)N[C@@H](CCC(=O)O)CC(=O)O)Cc1ccccc1)NC(=O)C[C@H](Cc1c[nH]c2ccccc12)NC(=O)[C@@H]1CCCC[C@H]1N,/,/,/,/,/,.
Cc1cccc(N2CCN(C(=O)c3nn(C)c4c3CSc3ccccc3-4)CC2C)c1 (centres undefined),/,.,-62,.,.,/
O=C(Nc1ccc(C2=NCCN2)cc1)c1ccc(C(=O)Nc2ccc(C3=NCCN3)cc2)c([N+](=O)[O-])c1,.,.,?,.,.,.
Oc1ccccc1CNn1cnnc1,.,.,-100,.,.[1.46 µM],.
CC1CCN(c2ncnc3ccccc23)CC1,11µM,?,-72,/,/,.
CCOC(=O)c1cccc(NS(=O)(=O)c2ccc(-c3coc(C)n3)cc2)c1,/,.,.,.,.,/
O=S(=O)(NCc1ccncc1)c1ccc(S(=O)(=O)NCC2CCCO2)cc1 (centres undefined),13µM,/,.,.,.,.
CC(=O)N(C)C,/,/,/,/,/,.
O=S(=O)(Nc1cccnc1)c1cccc(C(F)(F)F)c1,.,.,.,.,.,.
CC(=O)Oc1ccccc1C(=O)C=Cc1cccc([N+](=O)[O-])c1,?,28µM,-77,?,14µM,/
CC(C)(C)c1ccc(C(=O)NC(=S)NCc2cccnc2)cc1,22µM,.,-78,.,.,.
COc1ccc(/C=N/NC(=S)Nc2cc(S(=O)(=O)N3CCOCC3)ccc2N2CCOCC2)cc1O,10µM,?,.,?,.,.
CC(C)OC(=O)N(C)C[C@@H]1OCc2cnnn2CCCC(=O)N([C@H](C)CO)C[C@H]1C,/,.,.,.,.,/
